BCR signal inh – blocks chronic active B-cell receptor signaling; ABC-DLBCL IkBa-CBG/CBR reporter, luminescence ratio, 4 h; Potency, µM (top dose mostly 46.1 µM), for the others: at the top dose activity change, negative = inhibition, most hits filed as inhibitors; 340,000 compounds, 0.05% hits; AID 493014; active = well fitted inhibition curve with a large enough effect in the signal ratio, with a control signal flat, not every such curve was filed as active; inconclusive = small, poorly fitted or top-dose-only effect, or effect the other way, or a change in a side signal; the % refers to the signal ratio;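 also: potency is read from the fitted curve at half-maximal effect; plate controls were basal doxycycline-induced cells for no effect and cells given 10 µM MG132 for full effect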
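Cell line TMD8 (human ABC DLBCL), stably expressing tet-inducible CBG68-IkBa fusion and CBR; IMDM/0.5% FBS; cpd up to 46 uM; dox induction, 4 h, 37C/5% CO2; dual luminescence; green/red ratio; MG132 control.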
MCF10A rerep – induces DNA re-replication in MCF 10a normal breast cells; MCF 10A DNA re-replication, Hoechst nuclear intensity, 48 h; AID 624296; 350,000 compounds, 2.9% hits; Potency, µM (doses to about 46.1 µM), for inactives: at the top dose activity, positive = re-replication, actives largely listed as activators; also: potency is read from the fitted curve at half-maximal effect; % of control where 0% means no effect; nearly all actives have a fitted effect of over 50% in size
DT40 TDP1 no CPT – qHTS for Inhibitors of human tyrosyl-DNA phosphodiesterase 1 (TDP1): qHTS in cells in absence of CPT. Potency, µM (doses to about 46.2 µM), for the others: at the top dose activity change, negative = growth inhibition, most hits filed as inhibitors. DT40 Tdp1-/- hTDP1 cells, no CPT, ATP luminescence, 48 h. AID 686978, 2013. 420,000 compounds, 15% hits; also: potency is read from the fitted curve at half-maximal effect; % is scaled to controls: 0 for no effect and ±100 for the full control effect; nearly all actives have a fitted effect of over 55% in size
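Stably hTDP1-transfected Tdp1-null chicken DT40 cells were treated with library compounds minus camptothecin and grown for at least 48 hr at 37 °C, after which cellular ATP was quantified by luminescence.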
IL-1B inflam inh – inflammasome signaling inhibition, IL-1 beta readout. THP-1 LPS/ATP IL-1B secretion, AlphaLISA, 16 h; hits give low values. AID 743279. 360,000 compounds, 4.7% hits. activity change, % at 57.5 µM; in the data active = activity change below about -50%; inconclusive = mostly about -30% to -49%; also: % is scaled to controls: 0 for no effect and ±100 for the full control effect
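THP-1 cells pretreated 1 hr with compounds (up to 57.5 uM final), then stimulated with LPS (250 ng/mL final) plus ATP (1.25 mM final); secreted IL-1B measured by AlphaLISA after 16 hr, decreased signal indicating inhibition.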
DT40 TDP1 CPT – growth inhibition of DT40 Tdp1-/-;hTDP1 cells with camptothecin (screen for TDP1 inhibitors); AID 686979; 420,000 compounds, 12% hits; chicken DT40 Tdp1-/-;hTDP1 cells + 20 nM CPT, ATP luminescence, 48 h; Potency, µM (series often up to 46.2 µM), for the others: at the top dose activity change, negative = growth inhibition, usual class: inhibitors; also: potency is read from the fitted curve at half-maximal effect; % is scaled to controls: 0 for no effect and ±100 for the full control effect; nearly all actives have a fitted effect of over 55% in size
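Cell growth measured by CellTiter-Glo luminescence after a minimum 48 h, 37 C compound exposure with 20 nM CPT in Tdp1-knockout DT40 cells stably expressing hTDP1, seeded 400/well; qHTS titration format.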
SW480 rereplic – DNA re-replication induction in SW480 cells. Potency, µM (series often up to 46.1 µM), inactives show at the highest dose re-replication activation, most hits filed as activators. AID 624297. SW480 DNA re-replication, Hoechst DNA content imaging, 48 h. 340,000 compounds, 1.8% hits; also: potency is read from the fitted curve at half-maximal effect; % of control where 0% means no effect; nearly all actives have a fitted effect of over 55% in size
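SW480 cells exposed to compounds for 48 hr at 37 C, 5% CO2, then Hoechst-stained 40 min. Nuclear DNA content imaged by fluorescence scanning (405 nm excitation, 500-530 nm emission); re-replication scored as increased high-intensity nuclei.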
* marks the source's active call; other numbers are inactive results; ? = inconclusive; . = no result given; ! = not confirmed by another sample; [ ] = another dose, or the depositor's remark. A selection: hits, their analogues and other compounds. The true share with any hit is near 19%. Unless noted, calls follow the shape of the dose curve; as a rule, active = well fitted curve in the direction sought with a large enough effect; inconclusive = small, poorly fitted or top-dose-only effect, or another doubt; inactive = no such curve, though single readings can be large; an effect the other way counts as inactive or inconclusive.

SMILES	BCR signal inh	MCF10A rerep	DT40 TDP1 no CPT	IL-1B inflam inh	DT40 TDP1 CPT	SW480 rereplic
NC(=Nc1ccccc1)NN=Cc1c[nH]c2ccccc12	.	88%	0.92µM*	-109*	1µM*	6.5µM*
CNC(=O)Oc1ccc(-c2cn3cc(C)ccc3n2)cc1	?	8%	12µM*	?	?	?
Nc1ccc(C2(c3ccc(N)cc3)c3ccccc3-c3ccccc32)cc1	?	17%	15%	-171*	26%	1%
O=C1C2CCCN2C(c2cccnc2)N1c1nccs1 (configuration not stated)	3%	2%	6%	-5	0%	-2%
CCS(=O)CCSP(=O)(OC)OC (configuration not stated)	.	.	-5%	.	12%	.
C[C@]12CCC(OC(=O)CCC(=O)O)CC1=CCC1C2CC[C@]2(C)C(=O)CCC12 (some centres not stated)	8%	11%	-22%	-8	3%	23%
COCCCNC(=O)c1c(N)n(Cc2ccco2)c2nc3ccccc3nc12	26%	12µM*	26µM*	-55*	?	9.2µM*
CN1C(=O)/C(=C\c2ccc(N3CCCCC3)o2)C(=O)NC1=S	1%	5%	?	?	-21%	13%
CCOS(C)(=O)=O	4%	-38%	-5%	2	2%	-22%
C=CCc1cc(OC)c2c(c1OC)OCO2	.	.	27%	.	12%	.
O=c1[nH]c(=S)n(-c2ccc(Cl)cc2)c(O)c1/C=N/N1CCOCC1	?	1%	2%	0	15%	-5%
COc1cccc(-n2c(SCC(=O)c3ccc(Cl)cc3)nc3c([nH]c4ccccc43)c2=O)c1	.	.	4.1µM*	.	3.7µM*	.
CC1CCC/C=C/C2CC(O)CC2C(O)/C=C/C(=O)O1 (configuration not stated)	?	?	0.37µM*	-56*	0.29µM*	0.1µM*
COC(=O)C1=C(c2ccc(F)cc2F)C[C@@H]2CC[C@H]1N2C(=O)NCc1ccc2c(c1)OCO2	7%	?	?	-10	?	1%
C=C(C)[C@H]1Cc2c(ccc3c2O[C@@H]2COc4cc(OC)c(OC)cc4[C@@H]2C3=O)O1	.	3.9µM*!	0.24µM*	.	0.24µM*	?
CC[C@]1(O)CC[C@H]2[C@@H]3CCC4=CCCC[C@@H]4[C@H]3CC[C@@]21C	.	?	5.3µM*	.	7.5µM*	24µM*
CN(C)C1C(=O)C(C(N)=O)=C(O)C2(O)C(=O)C3=C(O)c4c(O)cccc4C(C)(O)C3C(O)C12 (configuration not stated)	?	-19%	7.3µM*	-2	10µM*	10%
CCOc1ccc2nc(NC(=O)c3cccn(Cc4ccc(Cl)cc4)c3=O)sc2c1	.	.	0%	.	0%	.
CCOC(=O)[C@]12Cc3cc(Cl)ccc3[C@H]1N(Cc1ccccc1)C(=O)c1ccccc12	.	-49%	?	-15	10µM*	2%[9.22 µM]
CSc1ccccc1NC(=O)CN(C)CC(=O)c1[nH]c(C)c(C(C)=O)c1C	?	?	15µM*	18	15µM*	15%
COc1ccc(-n2c(/C=C/c3cccc(F)c3)nc3ccccc3c2=O)cc1Cl	-13%	.	?	.	21µM*	.
O=C(c1cccnc1)N1Cc2ccccc2-n2nncc2C1	.	.	7%	24	-26%	.
Cc1cc(C)cc(C(=O)OC2C[C@H]3CC[C@@H](C2)N3C)c1 (some centres not stated)	.	.	19µM*	.	24µM*	.
CC(=O)OC1N=C(c2ccccc2Cl)c2cc(Br)ccc2N(C)C1=O (configuration not stated)	-4%	8%	?	-12	-11%	5%
CCCCCCCCn1sccc1=O	?	21µM*	1.2µM*	-107*	0.73µM*	10µM*
SMILES	BCR signal inh	MCF10A rerep	DT40 TDP1 no CPT	IL-1B inflam inh	DT40 TDP1 CPT	SW480 rereplic
O=C(Nc1ccc(Cl)cc1Cl)c1cc(S(=O)(=O)NCc2ccc3c(c2)OCO3)ccc1F	?	.	-14%	.	-18%	.
O=C(N/N=C/c1c(O)n(CCC2=CCCCC2)c(=S)[nH]c1=O)c1ccccc1	?	?	?	42	?	?
Cc1ccc(C(O)(C(=O)OC(C)C)C(O)c2ccc(F)cc2)cc1 (configuration not stated)	.	.	21µM*	15	?	.
O=c1c2ccccc2nc(-c2ccccc2F)n1-c1ccccc1	-1%	-1%	7.3µM*	21	?	3%
Cc1ccc(C)c(N2CCN(C(=O)CCNS(=O)(=O)c3ccc4c(c3)oc(=O)n4C)CC2)c1	5%	-2%	?	3	?	5%
O=C(C1CC(c2ccc(Cl)c(Cl)c2)=NO1)N1CCC2(CC1)OCCO2 (configuration not stated)	-3%	21%	15µM*	-71*	15µM*	-17%
N=c1n(Cc2ccc(Cl)cc2)c2ccccc2n1CC(O)COc1ccccc1 (configuration not stated)	?	?	8.2µM*	-97*	?	?
CCCCCC1(C(C)C)C(=O)NC(=S)NC1=O	.	0%	-1%	44	-3%	6%
COC(=O)CSc1cc([N+](=O)[O-])cc2c1c(C1OCCO1)nn2-c1ccccc1	0%	?	-1%	18	1%	-1%
CCCC(=O)OC(C(Cl)(Cl)Cl)P(=O)(OC)OC (configuration not stated)	.	27%	?	.	?	0%
COc1ccc2c(C(=O)c3ccc(Cl)cc3)c(C)n(CC(=O)O)c2c1	.	.	-19%	.	-4%	.
CN1CCC2(CC1)CCN(C(=O)Oc1ccccc1)CC2	.	.	-11%	.	5%	.
C[C@]12CC[C@H](O)C[C@H]1CCC1C2CC[C@]2(C)[C@@H](c3ccc(=O)oc3)C[C@H]3O[C@]132 (some centres not stated)	.	13µM*	?	.	?	?
O=C(NCC1=C(c2cccc3ccccc23)C[C@@H]2CC[C@H]1N2Cc1ccco1)c1ccc([N+](=O)[O-])cc1	.	.	18µM*	-62*	21µM*	.
COC(=O)COc1cc(Cl)c(Cl)cc1Cl	.	.	5%	.	17%	.
O=C1NC(=O)C(Nc2ccc(Cl)c(Cl)c2)C(=O)N1	.	-1%	-2%	12	11%	-1%
C=C[C@@H]1C2=CCOC(=O)C2=CO[C@H]1O[C@@H]1O[C@H](CO)[C@@H](O)[C@H](O)[C@H]1O	8%	-16%	6%	8	12%	-4%
COc1ccc(-n2c(-c3ccccc3Br)nc3ccccc3c2=O)cc1	1%	?	21µM*	0	?	?

Screening results as filed in PubChem BioAssay.
